In all, about 1,000 compounds went through this assay and about 140 (14%) were called active. No rule for the calls is given here. Shown is part of a subset that was picked to be rich in actives.

A short description of the experiment: thallium flux change in parental CHO cells, counter-screen for KCNQ2 inhibitor project (AID 493029).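 As to activity change: 0% = vehicle negative controls with stimulus buffer.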 The following applies: at 10 µM; hits give low values. For orientation: The purpose of a counterscreen is to sort out artefacts and off-target activity.
`CN(C)CC1Oc2ccccc2OC1(O)c1ccccc1` (configuration not stated): the activity change is -23% (active). As for `O=C(NC(c1ccc(Cl)cc1)P(=O)(Oc1ccccc1)Oc1ccccc1)OCc1ccccc1` (configuration not stated), the entry is “inactive”.
